Among the data in PubChem BioAssay AID485276 (Southern Research Specialized Biocontainment Screening …, 2010) are outcome values, retold here.

Each structure is given as a SMILES string. Potency and affinity values are given separately. Active and inactive are the calls of the source. Entries that show only a call come without a potency. No rule for the calls is given here.

This assay in a line: antiviral efficacy against SV40, host toxicity – BSC cells, set 3, confirmation (AID 485276).

For `CC(C)(c1ccccc1)n1nnc(-c2ccccc2)n1`, the compound was classed as inactive. To `Oc1c(Cl)cc(Cl)cc1Sc1cc(Cl)cc(Cl)c1O` belongs “inactive”.

As for `Oc1ccc(C2(c3ccc(O)cc3)CC2)cc1`, the outcome was inactive.

Regarding `Oc1ccc(Oc2ccc(O)cc2)cc1`, the compound was classed as inactive. The entry for `Oc1ccc(Cl)cc1Cc1cc(Cl)ccc1O` is “inactive”; for `CC(C)(c1ccc(O)cc1)c1ccc(Cl)cc1` it is “inactive”.
